Laboratory results published in publication PMC7862700, “An all-to-all approach to the identification of sequence-specific readers for epigenetic DNA modifications on cytosine”.

Experiments:
Test in all cases: DAPPL (digital affinity profiling via proximity ligation, sequencing); 10 mM Tris-HCl pH 7.5, 50 mM NaCl, 1 mM DTT, 4% glycerol, room temperature, 30 min; GST-TFs on glutathione beads, 16-mer random dsDNA library, 0.1% formaldehyde crosslink after washing; high values mean tight binding
ETV5 = ETV5 (Homo sapiens, UniProt P41161 1-510); conditions: protein: recombinant; tags: N-terminal GST; dsDNA, one strand shown
Summary of the method: (§1)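 A tag-only sample was pooled with DNA-barcoded human transcription factors that had been expressed in yeast as GST fusions and captured on glutathione beads. The pools were incubated for 30 min at room temperature with 200 nmole of a random double-stranded 16-mer DNA library in Tris/NaCl/DTT/glycerol buffer, then washed, crosslinked with 0.1% formaldehyde, proximity-ligated (BsaI/T4 ligase, 1 h, 37 °C), PCR-amplified and sequenced on an Illumina NextSeq500. Binding signal is each hexamer's read frequency for a factor divided by its frequency for the tag-only sample.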

HSF1 = HSF1 (Homo sapiens, UniProt Q00613 1-529); conditions: protein: recombinant; tags: N-terminal GST; chain copies: 3; dsDNA, one strand shown
Summary of the method: as §1

SPIC = target: T1, SPIC (Homo sapiens, UniProt Q8N5J4 1-248); conditions: protein: recombinant; tags: N-terminal GST; dsDNA, one strand shown
T1 sequence: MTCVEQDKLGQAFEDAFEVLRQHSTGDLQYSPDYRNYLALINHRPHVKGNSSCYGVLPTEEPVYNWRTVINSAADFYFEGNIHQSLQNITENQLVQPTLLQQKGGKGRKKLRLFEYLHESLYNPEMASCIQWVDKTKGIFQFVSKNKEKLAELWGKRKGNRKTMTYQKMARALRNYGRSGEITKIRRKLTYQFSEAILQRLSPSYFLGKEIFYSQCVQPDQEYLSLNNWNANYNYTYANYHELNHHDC
Summary of the method: as §1

ELF4 = ELF4 (Homo sapiens, UniProt Q99607 1-663); conditions: protein: recombinant; tags: N-terminal GST; dsDNA, one strand shown
Summary of the method: as §1

ELK4 = target: T2, ELK4 (Homo sapiens, UniProt P28324-2 1-405); conditions: protein: recombinant; tags: N-terminal GST; dsDNA, one strand shown
T2 sequence: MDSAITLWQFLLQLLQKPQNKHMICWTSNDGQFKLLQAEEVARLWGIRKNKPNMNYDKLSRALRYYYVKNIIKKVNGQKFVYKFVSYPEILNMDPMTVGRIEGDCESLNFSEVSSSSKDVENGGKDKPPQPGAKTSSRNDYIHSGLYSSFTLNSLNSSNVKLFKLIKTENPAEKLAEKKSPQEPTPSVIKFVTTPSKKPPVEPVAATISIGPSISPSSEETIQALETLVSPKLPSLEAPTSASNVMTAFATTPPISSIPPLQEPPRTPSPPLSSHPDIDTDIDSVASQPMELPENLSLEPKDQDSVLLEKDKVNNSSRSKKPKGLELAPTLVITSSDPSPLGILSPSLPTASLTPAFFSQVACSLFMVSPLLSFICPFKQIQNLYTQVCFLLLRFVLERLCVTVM
Summary of the method: as §1

ETV2 = target: T3, ETV2 (Homo sapiens, UniProt O00321 1-342); conditions: protein: recombinant; tags: N-terminal GST; dsDNA, one strand shown
T3 sequence: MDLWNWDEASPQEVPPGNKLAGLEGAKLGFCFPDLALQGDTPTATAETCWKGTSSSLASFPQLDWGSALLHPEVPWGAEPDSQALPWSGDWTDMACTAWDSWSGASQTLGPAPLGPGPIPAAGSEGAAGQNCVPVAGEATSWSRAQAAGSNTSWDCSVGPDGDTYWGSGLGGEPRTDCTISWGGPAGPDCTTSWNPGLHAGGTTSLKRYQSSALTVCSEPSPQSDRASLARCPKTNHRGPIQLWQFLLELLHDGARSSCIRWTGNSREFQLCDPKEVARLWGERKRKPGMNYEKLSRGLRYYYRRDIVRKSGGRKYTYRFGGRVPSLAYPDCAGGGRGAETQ
Summary of the method: as §1

ELF3 = target: T4, ELF3 (Homo sapiens, UniProt P78545 1-371); conditions: protein: recombinant; tags: N-terminal GST; dsDNA, one strand shown
T4 sequence: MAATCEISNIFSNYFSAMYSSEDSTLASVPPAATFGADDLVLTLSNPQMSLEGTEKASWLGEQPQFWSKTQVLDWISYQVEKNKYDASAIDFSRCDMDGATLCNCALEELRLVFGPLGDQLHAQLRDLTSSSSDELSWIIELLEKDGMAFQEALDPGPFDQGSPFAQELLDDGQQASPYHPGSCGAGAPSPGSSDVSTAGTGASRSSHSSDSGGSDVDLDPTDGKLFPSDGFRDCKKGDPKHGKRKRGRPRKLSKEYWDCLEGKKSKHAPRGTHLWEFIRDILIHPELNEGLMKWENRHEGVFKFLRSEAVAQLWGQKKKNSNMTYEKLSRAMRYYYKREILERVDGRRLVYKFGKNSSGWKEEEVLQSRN
Summary of the method: as §1

CRX = CRX (Homo sapiens, UniProt O43186 1-299); conditions: protein: recombinant; tags: N-terminal GST; dsDNA, one strand shown
Summary of the method: as §1

ETV1 = ETV1 (Homo sapiens, UniProt P50549 1-477); conditions: protein: recombinant; tags: N-terminal GST; dsDNA, one strand shown
Summary of the method: as §1

FEV = target: T5, FEV (Homo sapiens, UniProt Q99581 1-238); conditions: protein: recombinant; tags: N-terminal GST; dsDNA, one strand shown
T5 sequence: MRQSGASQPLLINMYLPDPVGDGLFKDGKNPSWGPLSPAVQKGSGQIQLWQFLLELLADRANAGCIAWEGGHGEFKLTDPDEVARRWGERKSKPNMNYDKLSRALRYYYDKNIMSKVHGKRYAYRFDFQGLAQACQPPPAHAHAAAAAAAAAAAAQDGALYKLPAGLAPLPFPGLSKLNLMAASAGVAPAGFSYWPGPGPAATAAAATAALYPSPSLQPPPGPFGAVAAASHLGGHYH
Summary of the method: as §1

Chain of ETV5 (P41161 whole entry, the tested form may be a part): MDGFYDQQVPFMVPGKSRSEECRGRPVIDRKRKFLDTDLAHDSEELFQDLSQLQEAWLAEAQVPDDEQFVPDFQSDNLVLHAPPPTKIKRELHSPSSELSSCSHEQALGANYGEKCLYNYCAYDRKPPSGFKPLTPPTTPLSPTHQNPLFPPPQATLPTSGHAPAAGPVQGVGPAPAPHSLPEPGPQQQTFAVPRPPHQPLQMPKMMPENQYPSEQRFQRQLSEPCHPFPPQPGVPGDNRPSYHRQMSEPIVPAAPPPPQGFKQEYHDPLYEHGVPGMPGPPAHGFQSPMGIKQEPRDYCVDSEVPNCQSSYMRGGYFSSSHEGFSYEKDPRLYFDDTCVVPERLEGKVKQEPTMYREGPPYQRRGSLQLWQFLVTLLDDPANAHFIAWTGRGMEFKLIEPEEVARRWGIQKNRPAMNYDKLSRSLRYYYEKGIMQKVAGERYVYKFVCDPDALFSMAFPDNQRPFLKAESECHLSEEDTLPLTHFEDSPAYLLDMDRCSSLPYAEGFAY
Chain of CRX (O43186 whole entry): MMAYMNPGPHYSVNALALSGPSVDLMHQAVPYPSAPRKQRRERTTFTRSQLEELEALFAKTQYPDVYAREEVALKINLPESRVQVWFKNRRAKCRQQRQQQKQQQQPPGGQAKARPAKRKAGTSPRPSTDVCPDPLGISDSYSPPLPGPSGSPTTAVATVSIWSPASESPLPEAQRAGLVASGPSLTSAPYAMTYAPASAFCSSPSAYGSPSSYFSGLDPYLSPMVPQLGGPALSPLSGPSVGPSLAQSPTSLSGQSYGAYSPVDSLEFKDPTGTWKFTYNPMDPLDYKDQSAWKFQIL
Chain of HSF1 (Q00613 whole entry): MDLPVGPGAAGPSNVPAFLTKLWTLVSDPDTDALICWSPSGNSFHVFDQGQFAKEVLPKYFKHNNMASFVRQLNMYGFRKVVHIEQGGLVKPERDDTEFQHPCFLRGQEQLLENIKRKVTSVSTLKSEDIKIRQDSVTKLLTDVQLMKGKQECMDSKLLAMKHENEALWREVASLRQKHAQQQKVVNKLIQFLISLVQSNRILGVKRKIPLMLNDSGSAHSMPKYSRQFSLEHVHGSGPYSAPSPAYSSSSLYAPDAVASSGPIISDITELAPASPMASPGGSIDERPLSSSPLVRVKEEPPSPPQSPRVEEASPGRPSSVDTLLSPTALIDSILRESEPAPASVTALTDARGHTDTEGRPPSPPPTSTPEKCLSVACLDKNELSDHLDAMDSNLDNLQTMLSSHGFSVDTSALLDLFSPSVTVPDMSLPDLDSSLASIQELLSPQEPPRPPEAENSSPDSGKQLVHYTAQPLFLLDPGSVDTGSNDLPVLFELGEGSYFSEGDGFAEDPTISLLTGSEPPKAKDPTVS
Chain of ELF4 (Q99607 whole entry): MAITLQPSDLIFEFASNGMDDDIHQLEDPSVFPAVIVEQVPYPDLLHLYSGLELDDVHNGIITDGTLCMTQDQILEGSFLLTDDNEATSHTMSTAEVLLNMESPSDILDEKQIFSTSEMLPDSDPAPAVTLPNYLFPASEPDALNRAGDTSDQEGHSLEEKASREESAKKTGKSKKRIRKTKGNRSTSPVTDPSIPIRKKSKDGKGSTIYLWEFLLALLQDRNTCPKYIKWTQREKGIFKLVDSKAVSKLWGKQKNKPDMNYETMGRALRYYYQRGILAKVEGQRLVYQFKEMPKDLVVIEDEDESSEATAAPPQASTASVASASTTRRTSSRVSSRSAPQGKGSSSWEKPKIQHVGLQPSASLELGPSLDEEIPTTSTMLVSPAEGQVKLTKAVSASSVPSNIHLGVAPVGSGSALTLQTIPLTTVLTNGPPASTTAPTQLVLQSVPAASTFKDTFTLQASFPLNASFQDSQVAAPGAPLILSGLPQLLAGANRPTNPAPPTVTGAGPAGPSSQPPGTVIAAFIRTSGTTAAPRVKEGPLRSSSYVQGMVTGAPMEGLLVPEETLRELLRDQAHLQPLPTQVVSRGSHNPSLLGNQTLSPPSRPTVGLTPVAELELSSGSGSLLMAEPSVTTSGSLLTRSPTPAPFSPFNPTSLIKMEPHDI
Chain of ETV1 (P50549 whole entry): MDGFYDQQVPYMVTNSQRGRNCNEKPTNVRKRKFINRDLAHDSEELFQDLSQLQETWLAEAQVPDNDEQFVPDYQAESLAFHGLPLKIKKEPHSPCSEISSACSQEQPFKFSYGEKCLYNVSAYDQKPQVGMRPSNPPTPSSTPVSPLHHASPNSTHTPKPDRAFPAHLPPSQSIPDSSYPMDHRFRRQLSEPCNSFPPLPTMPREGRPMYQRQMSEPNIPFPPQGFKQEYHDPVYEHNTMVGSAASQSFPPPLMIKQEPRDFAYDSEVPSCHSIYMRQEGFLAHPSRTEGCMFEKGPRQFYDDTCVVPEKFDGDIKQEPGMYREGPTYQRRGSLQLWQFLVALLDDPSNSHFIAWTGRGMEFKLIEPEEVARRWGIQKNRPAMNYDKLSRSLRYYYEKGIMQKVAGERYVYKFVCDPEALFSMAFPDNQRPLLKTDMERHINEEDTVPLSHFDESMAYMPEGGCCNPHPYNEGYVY

With TAGTAA the binding signal (ETV5) was 1.05 fold enrichment (6-mer frequency, TF over GST control), the binding signal (HSF1) was 1.54 fold enrichment (6-mer frequency, TF over GST control) and the binding signal (SPIC) was 1.07 fold enrichment (6-mer frequency, TF over GST control). For the same sequence, the binding signal (ELF4) was 1.05 fold enrichment (6-mer frequency, TF over GST control), the binding signal (ELK4) was 1.04 fold enrichment (6-mer frequency, TF over GST control) and the binding signal (ETV2) was 1.12 fold enrichment (6-mer frequency, TF over GST control). The binding signal (ELF3) was 1.06 fold enrichment (6-mer frequency, TF over GST control), the binding signal (CRX) was 1.59 fold enrichment (6-mer frequency, TF over GST control) and the binding signal (ETV1) was 1.07 fold enrichment (6-mer frequency, TF over GST control).
For GTTAAA, the binding signal (ETV5) was 1.02 fold enrichment (6-mer frequency, TF over GST control), the binding signal (HSF1) was 1.01 fold enrichment (6-mer frequency, TF over GST control) and the binding signal (SPIC) was 1.17 fold enrichment (6-mer frequency, TF over GST control). For the same sequence, the binding signal (ELF4) was 1.07 fold enrichment (6-mer frequency, TF over GST control), the binding signal (ELK4) was 1.04 fold enrichment (6-mer frequency, TF over GST control) and the binding signal (ETV2) was 1.11 fold enrichment (6-mer frequency, TF over GST control). For the same sequence, the binding signal (ELF3) was 1.29 fold enrichment (6-mer frequency, TF over GST control) and the binding signal (CRX) was 1.27 fold enrichment (6-mer frequency, TF over GST control).
AAAAGT was tested, and the binding signal (FEV) was 1.04 fold enrichment (6-mer frequency, TF over GST control), the binding signal (ETV5) was 1.06 fold enrichment (6-mer frequency, TF over GST control) and the binding signal (HSF1) was 1.06 fold enrichment (6-mer frequency, TF over GST control). For the same sequence, the binding signal (SPIC) was 1.1 fold enrichment (6-mer frequency, TF over GST control), the binding signal (ELF4) was 1.1 fold enrichment (6-mer frequency, TF over GST control) and the binding signal (ELK4) was 1.24 fold enrichment (6-mer frequency, TF over GST control). The binding signal (ETV2) was 1.03 fold enrichment (6-mer frequency, TF over GST control), the binding signal (ELF3) was 1.12 fold enrichment (6-mer frequency, TF over GST control) and the binding signal (CRX) was 1.09 fold enrichment (6-mer frequency, TF over GST control). For the same sequence, the binding signal (ETV1) was 1.13 fold enrichment (6-mer frequency, TF over GST control).
With TCTACA the binding signal (FEV) was 1.2 fold enrichment (6-mer frequency, TF over GST control), the binding signal (ETV5) was 1.18 fold enrichment (6-mer frequency, TF over GST control) and the binding signal (HSF1) was 1.39 fold enrichment (6-mer frequency, TF over GST control). The binding signal (SPIC) was 1.44 fold enrichment (6-mer frequency, TF over GST control), the binding signal (ELF4) was 1.15 fold enrichment (6-mer frequency, TF over GST control) and the binding signal (ELK4) was 1.17 fold enrichment (6-mer frequency, TF over GST control). For the same sequence, the binding signal (ETV2) was 1.18 fold enrichment (6-mer frequency, TF over GST control), the binding signal (ELF3) was 1.22 fold enrichment (6-mer frequency, TF over GST control) and the binding signal (CRX) was 1.17 fold enrichment (6-mer frequency, TF over GST control). The binding signal (ETV1) was 1.16 fold enrichment (6-mer frequency, TF over GST control).
With TTATTC the binding signal (FEV) was 1.39 fold enrichment (6-mer frequency, TF over GST control), the binding signal (ETV5) was 1.33 fold enrichment (6-mer frequency, TF over GST control) and the binding signal (HSF1) was 2.13 fold enrichment (6-mer frequency, TF over GST control). For the same sequence, the binding signal (SPIC) was 1.45 fold enrichment (6-mer frequency, TF over GST control), the binding signal (ELF4) was 1.41 fold enrichment (6-mer frequency, TF over GST control) and the binding signal (ELK4) was 1.31 fold enrichment (6-mer frequency, TF over GST control). For the same sequence, the binding signal (ETV2) was 1.54 fold enrichment (6-mer frequency, TF over GST control), the binding signal (ELF3) was 1.24 fold enrichment (6-mer frequency, TF over GST control) and the binding signal (CRX) was 2.37 fold enrichment (6-mer frequency, TF over GST control). For the same sequence, the binding signal (ETV1) was 1.36 fold enrichment (6-mer frequency, TF over GST control).
With TCCTCT the binding signal (FEV) was 1.63 fold enrichment (6-mer frequency, TF over GST control), the binding signal (ETV5) was 1.64 fold enrichment (6-mer frequency, TF over GST control) and the binding signal (HSF1) was 1.51 fold enrichment (6-mer frequency, TF over GST control). The binding signal (SPIC) was 1.67 fold enrichment (6-mer frequency, TF over GST control), the binding signal (ELF4) was 1.69 fold enrichment (6-mer frequency, TF over GST control) and the binding signal (ELK4) was 1.53 fold enrichment (6-mer frequency, TF over GST control). For the same sequence, the binding signal (ETV2) was 1.68 fold enrichment (6-mer frequency, TF over GST control), the binding signal (ELF3) was 1.66 fold enrichment (6-mer frequency, TF over GST control) and the binding signal (CRX) was 1.79 fold enrichment (6-mer frequency, TF over GST control). For the same sequence, the binding signal (ETV1) was 1.74 fold enrichment (6-mer frequency, TF over GST control).
For CCATCT, the binding signal (FEV) was 1.27 fold enrichment (6-mer frequency, TF over GST control), the binding signal (ETV5) was 1.29 fold enrichment (6-mer frequency, TF over GST control) and the binding signal (HSF1) was 1.31 fold enrichment (6-mer frequency, TF over GST control). The binding signal (SPIC) was 1.35 fold enrichment (6-mer frequency, TF over GST control), the binding signal (ELF4) was 1.25 fold enrichment (6-mer frequency, TF over GST control) and the binding signal (ELK4) was 1.4 fold enrichment (6-mer frequency, TF over GST control). The binding signal (ETV2) was 1.39 fold enrichment (6-mer frequency, TF over GST control), the binding signal (ELF3) was 1.34 fold enrichment (6-mer frequency, TF over GST control) and the binding signal (CRX) was 1.28 fold enrichment (6-mer frequency, TF over GST control). The binding signal (ETV1) was 1.34 fold enrichment (6-mer frequency, TF over GST control).
